Results filed as inconclusive are left out. Active and inactive are the calls of the source. The call rests on the fitted dose curve; in most records, active means well fitted inhibition curve with a large enough effect; inconclusive means small, poorly fitted or top-dose-only effect; inactive means no such curve, though single readings can be large or run the other way.
system: Zika virus NS2B-NS3 protease (linked construct); assay: Primary screen NINDS Rhodamine qHTS for Zika virus inhibitors (AID 1347160); conditions: purified NS2B-NS3 protease, Rhodamine110 substrate fluorescence; series mostly up to 57.1 µM; further: nearly all actives have a fitted effect of over 55% in size
Description: Avindra Nath, Ph.D., National Institute of Neurological Disorders and Stroke (NINDS), Bethesda, MD
Radhakrishnan Padmanabhan, Ph.D., Georgetown University (GU), Washington D.C.
Zika Virus causes congenital defects, including microcephaly and is associated with Guillain-Barre syndrome, eningoencephalitis and myelitis in infected adult. […] Using a target-based approach, we hope to establish a screening paradigm to uncover novel, cell-active NS2B-NS3 protease (Zika Virus) specific inhibitors from NCATS' collection of small molecules using qHTS.
Four assay panel was created to identify potential Zika Virus inhibitors. Namely, (1) GU unlinked NS2B-NS3 AMC tagged protease qHTS, (2) GU unlinked NS2B-NS3 Rhodamine tagged protease qHTS, (3) NINDS linked NS2B-NS3 AMC tagged protease qHTS, (4) NINDS linked NS2B-NS3 Rhodamine tagged protease qHTS. Active compounds were re-acquired and re-screened to confirm inhibition. Inhibitors were further screened against various confirmatory and counterscreens in dose response format.
Early Translation Branch (ETB)
National Center for Advancing Translational Sciences (NCATS), Rockville, MD
National Institute of Health (NIH), Bethesda, Maryland
For the linked assay, Nath lab (NINDS) provided the purified linked NS2B-NS3 protease which is consists of hydrophilic domain of NS2B linked to the NS3 protease domain by a flexible (-[…]-) linker. Control compound aprotinin is obtained from Thermo Scientific (#78432; Waltham, Massachusetts). Rhodamine110 substrate ([N-Cbz]-Nle-Lys-Arg-Arg-Rhod110-Arg-Arg-Lys-Nle-[N-Cbz]) was purchased from either Genscript or Bachem.
1536-well Protease (Rhodamine110 Substrate) Assay:
Briefly, 3 microL of enzyme (25 nM final concentration), in assay buffer (10 mM Tris-HCl pH 8.0 with 0.01% Tween 20) were dispensed into a 1,536-well solid-bottom black plate (Greiner Bio One, Monroe, NC). Twenty-three nL of compounds (final concentration range 7.28 nM to 114 microM) or control Aprotinin (final concentration range 3.47 nM to 114 microM) were transferred via Wako Pin-tool (Wako Automation, Richmond, VA). Samples were incubated (room temperature, protected from light) for 15 minutes followed by a 1 microL Rhodamine110 substrate addition (1.5 microM final concentration). Plates were then immediately read on a ViewLux High-throughput CCD imager (PerkinElmer, Waltham, MA) equipped with FITC fluorescence optics (480(20) nm excitation, 540(25) nm emission), then incubated (room temperature, protected from light) for 15 minutes (~15% conversion). The change in fluorescence intensity over the 15-minute reaction period was normalized against no-inhibitor and no-enzyme controls and the resulting percent inhibition data were fitted to a 4-parameter Hill equation. Aprotinin was used as intraplate control.

Which outcome does the source give for O=C(O)CCn1c2c(c3ccccc31)C[C@H](NS(=O)(=O)c1ccc(F)cc1)CC2 here?
Its outcome is “inactive”.

How did the outcome turn out when CC(C(=O)O)c1ccc2c(c1)CC(=O)c1ccccc1S2 (stereo unspecified) was run?
The outcome was “inactive”.

Nc1nc(F)nc2c1ncn2[C@@H]1O[C@H](CO)[C@@H](O)[C@@H]1O was tested. Which outcome did it give?
The outcome was “inactive”.

How did the outcome turn out when CN(C)CCc1c[nH]c2ccc(C[C@H]3COC(=O)N3)cc12 was run?
Its outcome is “inactive”.

For CNS(=O)(=O)CCc1ccc2[nH]cc(C3CCN(C)CC3)c2c1, which outcome is on record?
Its outcome is “inactive”.

For O=C(NCC1CN(c2ccc(N3CCOCC3=O)cc2)C(=O)O1)c1ccc(Cl)s1 (stereo unspecified), which outcome is on record?
The outcome was “inactive”.

Which outcome does the source give for CC[C@H](C)C(=O)O[C@H]1C[C@@H](C)C=C2C=C[C@H](C)[C@H](CC[C@@H]3C[C@@H](O)CC(=O)O3)[C@H]21 here?
The outcome was “inactive [at 33.1 µM]”.

With CC1(C)[C@H](C(=O)O)N2C(=O)C[C@H]2S1(=O)=O as the molecule, how does the outcome read?
The outcome was “inactive”.

How did the outcome turn out when Cc1onc(-c2ccccc2Cl)c1C(=O)N[C@@H]1C(=O)N2[C@@H]1SC(C)(C)[C@@H]2C(=O)O was run?
Its outcome is “inactive”.

Which outcome does the source give for NC1(c2ccc(-c3nc4ccn5c(=O)[nH]nc5c4cc3-c3ccccc3)cc2)CCC1 here?
The outcome was “inactive”.

Which outcome does the source give for COc1cc2c(Nc3ccc(Br)cc3F)ncnc2cc1OCC1CCN(C)CC1 here?
The outcome was “inactive”.

How did the outcome turn out when CC1=NN(c2ccccc2)C(=O)C1 was run?
The outcome was “inactive”.

With CCCCc1oc2ccc(NS(C)(=O)=O)cc2c1C(=O)c1ccc(OCCCN(CCCC)CCCC)cc1 as the molecule, how does the outcome read?
The outcome was “inactive; activator”.

For Cc1nnc(C(=O)NC(C)(C)c2nc(C(=O)NCc3ccc(F)cc3)c(O)c(=O)n2C)o1, which outcome is on record?
Its outcome is “inactive”.

COc1cc2ncnc(Nc3cccc(Cl)c3)c2cc1OC was tested. Which outcome did it give?
The outcome was “inactive”.

Which outcome does the source give for O=P(O)(O)C(O)(Cc1cccnc1)P(=O)(O)O here?
The outcome was “inactive [at 4.91 µM]”.
